TRb-SRC2 inh = qHTS for Inhibitors of the Interaction of Thyroid Hormone Receptor and Steroid Receptor Coregulator 2; Thyroid hormone receptor beta (Homo sapiens), P10828; TRbeta-SRC2 peptide binding, fluorescence polarization; receptor liganded with 1 µM T3; Potency, µM (top dose mostly 106 µM), actives largely listed as inhibitors; actives 0.065% (n = 280,000); AID 1469, 2008; further: nearly all actives have a fitted effect of over 50% in size
Target sequence (P10828 whole entry, looked up): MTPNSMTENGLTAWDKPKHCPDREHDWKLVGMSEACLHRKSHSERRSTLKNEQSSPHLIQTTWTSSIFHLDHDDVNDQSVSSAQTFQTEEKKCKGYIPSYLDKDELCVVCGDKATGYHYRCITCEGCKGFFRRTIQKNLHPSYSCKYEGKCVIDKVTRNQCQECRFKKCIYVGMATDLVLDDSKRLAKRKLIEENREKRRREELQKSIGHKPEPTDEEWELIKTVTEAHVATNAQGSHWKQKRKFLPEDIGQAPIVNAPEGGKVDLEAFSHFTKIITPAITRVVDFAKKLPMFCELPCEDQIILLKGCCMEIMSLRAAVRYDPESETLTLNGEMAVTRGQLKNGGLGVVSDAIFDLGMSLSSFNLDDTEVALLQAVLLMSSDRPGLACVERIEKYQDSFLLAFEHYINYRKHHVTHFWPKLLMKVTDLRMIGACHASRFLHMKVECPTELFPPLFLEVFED
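Compounds were added to 0.6 uM TRb ligand-binding domain and 20 nM Texas Red-labeled SRC2 peptide in Tris buffer containing 1 uM T3, incubated 5 hr at ambient temperature, then read by fluorescence polarization.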
GoLoco inh red = qHTS Assay for Inhibitors of RGS12 GoLoco Motif Activity (Red Fluorophore). Potency, µM (series often up to 61.6 µM), hits mostly inhibitors. actives 0.44% (n = 230,000). Guanine nucleotide-binding protein G(i) subunit alpha-1 (Homo sapiens), P63096. Gai1:RGS12 GoLoco peptide FP, rhodamine, 10 min; active means well fitted inhibition curve with a large enough effect, not every such curve was filed as active; inactive means no such curve, though single readings can be large or run the other way; further: nearly all actives have a fitted effect of over 30% in size
Tau fluor counter = Counterscreen qHTS for Inhibitors of Tau Fibril Formation, Fluorescence Polarization. Potency, µM (titrated, usually from 57.7 µM). actives 0.93% (n = 280,000). tau K18 P301L Alexa594 fluorescence, heparin fibrillization; further: nearly all actives have a fitted effect of over 55% in size
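Human K18 P301L tau (15 uM unlabeled plus 0.24 uM Alexa 594-labeled, final) in 100 mM sodium acetate pH 7 was mixed with compound and 20 uM heparin and incubated 6 hr at 37 C.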
TexasRed fluor = Total Fluorescence Counterscreen for Inhibitors of the Interaction of Thyroid Hormone Receptor and Steroid Receptor Coregulator 2; actives 0.29% (n = 280,000); TRb/SRC2 Texas Red total fluorescence interference; AID 1479, 2009; Potency, µM (doses to about 106 µM); active means well fitted curve in either direction with a large enough effect; inconclusive means small, poorly fitted or top-dose-only effect
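Human TRβ ligand-binding domain (0.6 uM) and Texas Red SRC2 peptide (20 nM) in Tris buffer with 1 uM T3 and 5% DMSO were incubated with pinned compound for 5 hr at ambient temperature. Total fluorescence was computed as S + 2P (555/632 nm).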
Tau fibril FP = qHTS for Inhibitors of Tau Fibril Formation, Fluorescence Polarization | K18 P301L tau heparin fibrillization, Alexa594 FP, 6 h | Potency, µM (doses to about 57.7 µM), hits mostly inhibitors | actives 0.39% (n = 280,000) | AID 1468, 2008; further: nearly all actives have a fitted effect of over 55% in size
Target sequence (P10636 561-689 P618L limits assumed): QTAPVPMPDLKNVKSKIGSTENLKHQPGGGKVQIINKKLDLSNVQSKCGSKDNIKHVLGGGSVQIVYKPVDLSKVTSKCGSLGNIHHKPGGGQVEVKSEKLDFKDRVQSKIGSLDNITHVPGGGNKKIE
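Steps: dispense K18 P301L tau (15 uM plus 0.24 uM Alexa 594 tracer, final) in pH 7 sodium acetate; add compound; add heparin (20 uM final); incubate 6 hr, 37 C; add ThT (30 uM final); after 1 hr ambient, read FP.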
Tau ThT inhib = qHTS for Inhibitors of Tau Fibril Formation, Thioflavin T Binding; recombinant tau K18 P301L (four-repeat tau fragment), heparin-induced fibrillization, ThT fluorescence; Potency, µM (titrated, usually from 57.4 µM), actives largely listed as inhibitors; AID 1460, 2008; actives 2.1% (n = 270,000); further: nearly all actives have a fitted effect of over 55% in size
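Tau K18 P301L fragment (15 uM unlabeled plus 0.24 uM Alexa 594-labeled) in 100 mM sodium acetate pH 7 with compound, fibrillization induced by 20 uM heparin for 6 hr at 37 C. Thioflavin T (30 uM) added, fluorescence read after 1 hr (ex 450, em 510 nm).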
A number is an active result; n = inactive; u = inconclusive; x = no result shown; ! = repeats disagree; [ ] = dose if it differs, or a comment. Compounds with a hit are over-represented: about 3.2% of the library has one in this group of screens. Unless noted, the call rests on the fitted dose curve; in most records, active means well fitted curve in the direction sought with a large enough effect; inconclusive means small, poorly fitted or top-dose-only effect, or another doubt; inactive means no such curve, though single readings can be large; an effect the other way counts as inactive or inconclusive.

SMILES	TRb-SRC2 inh	GoLoco inh red	Tau fluor counter	TexasRed fluor	Tau fibril FP	Tau ThT inhib
COC(C)(C)CCC[C@H](C)C/C=C/C(C)=C/C(=O)OC(C)C	n	x	x	n	x	x
O=C1NC(=O)C(=O)C(=O)N1	n	n	n	n	2.8µM	2.5µM
O=c1[nH]c(=S)n(C2CC2)c(O)c1/C=N/Nc1cccc2ccccc12	n	x	u	n	u	11µM
O=C(OC1Cc2c(O)cc(O)cc2OC1c1cc(O)c(O)c(O)c1)c1cc(O)c(O)c(O)c1 (stereo not drawn)	n	n	6.3µM[quencher]	n	18µM	6.3µM
CN(C)S(=O)(=O)c1ccc(C(=O)NCCSc2c(-c3ccccc3)[nH]c3ccccc23)cc1	n	x	4µM[quencher]	n	n	n
C[C@@H]1NCCc2cc(O)c(O)cc21	n	3.55µM	x	n	x	x
CC(C)(C)c1cc(C=C(C#N)C#N)cc(C(C)(C)C)c1O	n	n	u	n	u	16µM
CCOC(=O)Nc1cccc(OC(=O)Nc2ccccc2)c1	n	x	x	n	x	x
CSC1=N[C@@](C)(c2ccccc2)C(=O)N1Nc1ccccc1	n	x	x	n	x	x
CN(C)C(=S)SSC(=S)N(C)C	n	3.16µM!	n	n	u	u
CNC(=O)Oc1cccc(-c2cn3cc(OC(=O)NC)ccc3n2)c1	u	n	u	u	n	14µM
Oc1ccc2c3c1OC1C(O)CC[C@@]4(O)[C@@H](C2)N(CC2CCC2)CC[C@]314 (stereo partly drawn)	n	n	n	n	n	n
CC1=CC(=O)NP(=O)(Oc2ccc3ccccc3c2)N1 (stereo not drawn)	n	13µM	n	n	n	n
COC[C@H]1OC(=O)c2coc3c2[C@@]1(C)C1=C(C3=O)[C@H]2CCC(=O)[C@@]2(C)C[C@H]1OC(C)=O	n	n	u	n	28.2µM	14.1µM
COC(=O)c1ccccc1N=Cc1c(O)[nH]c(=S)[nH]c1=O	n	n	n	n	n	n
N#CC1=C(N)Oc2c(c(=O)oc3ccccc23)C1c1ccc([N+](=O)[O-])o1 (stereo not drawn)	n	n	n	n	u	10µM
CCc1ccc(CCN2CCCCC2)nc1	x	n[14.2 µM]	x	x	x	x
CN/C(=N/[N+](=O)[O-])NCC1CCOC1 (stereo not drawn)	n	x	x	n	x	x
Nc1nc2c(ncn2[C@@H]2O[C@H](CO)[C@@H](O)[C@@H]2O)c(=[SH+])[nH]1.O=[N+]([O-])c1ccc(O)[c]([Hg])c1	x	0.11µM	x	x	x	x
CCOCCOC(C)=O	n	28µM	x	n	x	x
CCOP(=S)(OCC)SCCl	n	x	x	n	x	x
O=c1cc(-c2ccc(O)c(O)c2)oc2cc(O)cc(O)c12	n	n	u	u	n	12.6µM
CSc1nnc(C(C)(C)C)c(=O)n1N	n	x	x	n	x	x
COc1cc2c(cc1OC)[C@]13CC[N@+]4(C)CC5=CCO[C@H]6CC(=O)N2[C@@H]1C6[C@@H]5C[C@]34O (stereo partly drawn)	x	n[14.2 µM]	x	x	x	x
COC(=O)C[C@]1(C(=O)OC)CN(C#N)N(c2ccc(Cl)cc2)C12c1ccccc1-c1ccccc12	n	n	n	n	u	14µM
SMILES	TRb-SRC2 inh	GoLoco inh red	Tau fluor counter	TexasRed fluor	Tau fibril FP	Tau ThT inhib
CC1=C(O)C(=O)[C@H]2O[C@@H]2C1=O	n	n	u	n	4µM	2µM
CN(C)[C@H]1C(=O)C(C(N)=O)=C(O)[C@]2(O)C(=O)C3=C(O)c4c(O)cccc4[C@@](C)(O)[C@H]3C[C@@H]12	n	n	x	n	x	x
[Cu+2].[O-]c1cccc2cccnc12.[O-]c1cccc2cccnc12	n	x	x	n	x	x
O=c1[nH]c(=S)[nH]c(O)c1N=Nc1ccc(OC(F)F)cc1	n	n	n	n	n	4µM
COCCOC(=O)C1=C(C)OC(N)=C(C(=O)OC)C12C(=O)Nc1ccccc12 (stereo not drawn)	n	n	n	n	u	40µM
Cc1ccccc1N1C(=O)CC(=O)NC1=O	n	n	n	n	u	16µM
CC1=NNC(=O)N(/N=C/c2cccnc2)C1	n	x	x	n	x	x
Cc1ccccc1-n1c(O)c(C=Nc2ccc(N(C)C)cc2)c(=O)[nH]c1=O	n	n	u	n	u	28µM
COc1cc(C=C(C#N)C#N)cc(O)c1O	n	n	n	n	n	u
Cc1ccccc1C(=O)Nc1cccc(OC(C)C)c1	n	x	x	n	x	x
FC(F)C(F)(F)OCC(Cn1cncn1)c1ccc(Cl)cc1Cl (stereo not drawn)	n	x	x	n	x	x
O=C1NC(=S)NC(=O)C1=Cc1cccc2cc3ccccc3cc12	n	n[14.2 µM]	16µM[quencher]	n	n	11µM
CCCCCCNC(=O)N[C@H](Cc1ccc(O)cc1)C(=O)NCCC[C@H]1CN2C(=NC[C@H]2CCC)N1CC1CCC1	n	14.1µM	n	n	n	n
Cn1c(=O)c2[nH]cnc2n(C)c1=O.[CH2-][C@H](Cc1cccc2cc(C(=O)O)c(=O)oc12)OC.[Hg].[OH-]	x	n[14.2 µM]	x	x	x	x
O=C(NCCSc1c(-c2ccccc2)[nH]c2ccccc12)c1ccc(S(=O)(=O)N2CCOCC2)cc1	n	x	6.3µM[quencher]	n	u	n
O=C1NC(=O)C(=Cc2ccc(-c3ccccc3[N+](=O)[O-])o2)C(=O)N1	n	n	n	n	n	x
CC1(C)Cc2cccc(O)c2O1	n	x	x	n	x	x
CN(CCC(=O)O)C1=Nc2ccc(Cl)cc2C(c2ccccc2)=[N+]([O-])C1	x	n[14.2 µM]	x	x	x	x
CNC(=O)O/N=C(\SC)C(=O)N(C)C	n	x	x	n	x	x
C=C(C)C1CCC(C)=CC1c1c(O)cc(O)cc1CCCCC (stereo not drawn)	n	n	28µM[quencher]	n	n	u
COP(=S)(OC)SCN1C(=O)c2ccccc2C1=O	n	n	n	n	u	35µM
CCCCC(O)(Cn1cncn1)c1ccc(Cl)cc1Cl (stereo not drawn)	n	x	x	n	x	x
